PubChem BioAssay (NCATS)
Inconclusive results are not listed. Activity calls are given as the source filed them. Calls follow the shape of the dose curve; as a rule, active = well fitted curve in the direction sought with a large enough effect; inconclusive = small, poorly fitted or top-dose-only effect, or another doubt; inactive = no such curve, though single readings can be large; an effect the other way counts as inactive or inconclusive.

Legend:
[1] = test system: Zika virus NS2B-NS3 protease (linked construct); test: Primary screen NINDS Rhodamine qHTS for Zika virus inhibitors (AID 1347160); also: nearly all actives have a fitted effect of over 55% in size
In short: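 Purified NS2B-NS3 protease with the NS2B hydrophilic domain joined by a flexible linker (25 nM) in 10 mM Tris-HCl pH 8.0, 0.01% Tween 20, preincubated 15 min at RT with compound; Rhodamine110 peptide substrate 1.5 µM; fluorescence change over 15 min; 4-parameter Hill fit.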

[2] = target: Calcium and integrin-binding protein 1 (Homo sapiens) (UniProt Q99828); test: Primary qHTS for Identification of Calcium Integrin Binding Protein 1 (CIB1) Competitor (AID 1508620);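 also: GST tagged CIB1 binding a fluorescein labelled alphaIIb integrin peptide tracer; top concentration of the series differs between compounds; % is scaled to controls: 0 for no effect and ±100 for the full control effect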
In short: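 Fluorescence polarization competition: GST-tagged CIB1 (1 uM final) preincubated with compound 15 min at room temperature, then FITC-labelled alphaIIb peptide (100 nM final) added. After 15 min at room temperature, polarization read at Ex 480/Em 540.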

[3] = target: Glutathione peroxidase 1 (Homo sapiens) (UniProt P07203); test: Primary qHTS Assay for Inhibitors of Recombinant Selenoprotein Glutathione Peroxidase 1 (GPX1) (AID 1845191); also: nearly all actives have a fitted effect of over 65% in size
In short: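 GR-coupled assay: compounds preincubated 30 min at room temperature with GPX1, then reaction started with CHP; final 10 nM GPX1, 1 mM GSH, 0.5 mM CHP, 0.5 mM NADPH, 100 nM GR, 0.01% BSA, pH 7.5 Tris buffer. NADPH fluorescence (340/450 nm) read at 0 and 15 min.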

[4] = target: Phospholipid hydroperoxide glutathione peroxidase GPX4 (Homo sapiens) (UniProt P36969); test: Primary qHTS Assay for Inhibitors of Recombinant Selenoprotein Glutathione Peroxidase 4 (GPX4) (AID 1845192); also: % is scaled to controls: 0 for no effect and ±100 for the full control effect; nearly all actives have a fitted effect of over 65% in size
In short: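 GR-coupled assay: recombinant GPX4 preincubated 30 min with compound at room temperature; final 200 nM GPX4, 1 mM GSH, 0.5 mM cumene hydroperoxide, 0.5 mM NADPH, 100 nM GR, 0.01% BSA, pH 7.5 Tris. NADPH fluorescence (340/450 nm) read at 0 and 15 min.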

[5] = target: Luciferin 4-monooxygenase (Photinus pyralis) (UniProt P08659); test: Primary firefly luciferase (FLuc) qHTS assay for identification of artifact compounds. (AID 1845220); conditions: outcome: dose series up to 54.1 µM unless noted; also: nearly all actives have a fitted effect of over 60% in size
In short: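 Titrated compounds were incubated 15 min at RT, protected from light, with luciferin and ATP at 10 uM; reaction started with 10 nM FLuc, luminescence imaged at 5 min, and concentration-response fitted by Hill equation.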

[6] = test system: Nanoluciferase (engineered Oplophorus gracilirostris luciferase); test: Primary Nanoluciferase (NLuc) qHTS assay for identification of artifact compounds. (AID 1845222);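 also: NLuc secreted into diluted conditioned medium of S16 cells; 0% = DMSO and -100% = no enzyme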
In short: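 qHTS format, against NLuc in S16 cell-conditioned medium. Nano-Glo substrate 1:100 was added after 15 min at room temperature. Luminescence was taken after a further 5 min.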

CRL-7250 = normal cell line; test: Cytotoxic Profiling of Annotated Libraries Using Quantitative High-Throughput Screening (AID 1296008); conditions: Five cell lines viability, CellTiter-Glo ATP luminescence, 48-72 h; max response: active compounds read low; also: nearly all actives have a fitted effect of over 60% in size; also: potency is read from the fitted curve at half-maximal effect; as to max response: % is scaled to controls: 0 for no effect and ±100 for the full control effect
In short: (§1)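 Cells exposed to compounds for 48 or 72 hr at 37 degrees Celsius. Viability read as ATP-coupled luminescence with CellTiter-Glo after 10 min at room temperature.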

NIH3T3 = test: as above; conditions: Five cell lines viability, CellTiter-Glo ATP luminescence, 48-72 h; max response: active compounds read low
In short: as §1

C33A = test: Primary qHTS to identify gynecologic anti-cancer compounds using libraries of approved drugs and bioactive compounds (AID 1345084); conditions: Gynecologic cancer cell panel viability, ATPlite luminescence, 48 h; series mostly up to 57.5 µM; also: nearly all actives have a fitted effect of over 55% in size; also: potency is read from the fitted curve at half-maximal effect
In short: (§2)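 ATP-based viability (ATPlite), 1,000 cells/well, 16 h pre-incubation, 48 h compound at 37 C, 5% CO2, 15 min RT before read.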

CAOV3 = test: as above; conditions: Gynecologic cancer cell panel viability, ATPlite luminescence, 48 h; series mostly up to 57.5 µM
In short: as §2

CASKI = test: as above; conditions: Gynecologic cancer cell panel viability, ATPlite luminescence, 48 h; series mostly up to 57.5 µM
In short: as §2

Es-2 = test: as above; conditions: Gynecologic cancer cell panel viability, ATPlite luminescence, 48 h; series mostly up to 57.5 µM
In short: as §2

HeLa = test: as above; conditions: Gynecologic cancer cell panel viability, ATPlite luminescence, 48 h; series mostly up to 57.5 µM
In short: as §2

Hek293T = test: as above; conditions: Gynecologic cancer cell panel viability, ATPlite luminescence, 48 h, control line for the selectivity index; series mostly up to 57.5 µM
In short: as §2

JEG-3 = test: as above; conditions: Gynecologic cancer cell panel viability, ATPlite luminescence, 48 h; series mostly up to 57.5 µM
In short: as §2

OV90 = test: as above; conditions: Gynecologic cancer cell panel viability, ATPlite luminescence, 48 h; series mostly up to 57.5 µM
In short: as §2

PA-1 = test: as above; conditions: Gynecologic cancer cell panel viability, ATPlite luminescence, 48 h; series mostly up to 57.5 µM
In short: as §2

Tov-21-G = test: as above; conditions: Gynecologic cancer cell panel viability, ATPlite luminescence, 48 h; series mostly up to 57.5 µM
In short: as §2

Tov112D = test: as above; conditions: Gynecologic cancer cell panel viability, ATPlite luminescence, 48 h; series mostly up to 57.5 µM
In short: as §2

[7] = P-glycoprotein substrates identified in KB-8-5-11 adenocarcinoma cell line, qHTS therapeutic library screen (AID 1346987); also: nearly all actives have a fitted effect of over 65% in size; also: potency is read from the fitted curve at half-maximal effect
In short: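 KB-8-5-11: colchicine-selected sub-line of KB-3-1 over-expressing P-gp; assay medium lacked colchicine. 72 h drug exposure at 37 degree C, CellTiter-Glo.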

Glutathione peroxidase 1 (Homo sapiens), sequence (P07203 whole entry, looked up): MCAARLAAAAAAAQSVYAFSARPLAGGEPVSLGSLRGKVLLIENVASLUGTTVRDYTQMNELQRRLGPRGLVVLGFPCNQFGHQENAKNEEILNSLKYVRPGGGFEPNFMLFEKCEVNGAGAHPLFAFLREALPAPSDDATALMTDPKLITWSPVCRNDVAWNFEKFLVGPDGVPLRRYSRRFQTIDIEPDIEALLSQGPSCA
Calcium and integrin-binding protein 1 (Homo sapiens), sequence (Q99828 whole entry, looked up): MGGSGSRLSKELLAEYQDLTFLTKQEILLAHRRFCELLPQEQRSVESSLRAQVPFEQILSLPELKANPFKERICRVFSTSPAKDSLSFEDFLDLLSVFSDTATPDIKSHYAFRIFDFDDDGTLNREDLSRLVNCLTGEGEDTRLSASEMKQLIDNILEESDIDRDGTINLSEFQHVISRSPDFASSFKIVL
Phospholipid hydroperoxide glutathione peroxidase GPX4 (Homo sapiens), sequence (P36969 whole entry, looked up): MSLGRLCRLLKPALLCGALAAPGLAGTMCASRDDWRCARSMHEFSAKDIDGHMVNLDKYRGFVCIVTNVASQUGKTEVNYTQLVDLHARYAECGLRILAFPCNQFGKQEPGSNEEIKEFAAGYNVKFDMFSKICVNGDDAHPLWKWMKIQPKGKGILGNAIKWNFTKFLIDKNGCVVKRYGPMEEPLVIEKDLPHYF

CN1C(=O)[C@@H](Cc2c[nH]c3ccccc23)N=C(c2ccccc2F)c2ccccc21
inactive: Potency [1] | Potency [2] | Potency [3] | Potency [4] | outcome [5] | Potency [6] | outcome (CRL-7250) | max response (NIH3T3) -3.73% | Potency (C33A) | Potency (CAOV3) | Potency (CASKI) | Potency (Es-2) | Potency (HeLa) | Potency (Hek293T) | Potency (JEG-3) | Potency (OV90) | Potency (PA-1) | Potency (Tov-21-G) | Potency (Tov112D)

c1ccc([C@@H]2C[C@H]2NC2CCNCC2)cc1
inactive: Potency [7] | Potency [2] | Potency [3] | Potency [4] | outcome [5] | max response (CRL-7250) -8.87% | Potency (C33A) | Potency (CAOV3) | Potency (CASKI) | Potency (Es-2) | Potency (HeLa) | Potency (Hek293T) | Potency (JEG-3) | Potency (OV90) | Potency (PA-1) | Potency (Tov-21-G) | Potency (Tov112D)

CCN1C[C@]2(COC)CC[C@H](O)[C@@]34C5C[C@@H]6[C@@H](OC)C[C@@](OC(C)=O)(C5[C@@H]6OC(C)=O)[C@H]([C@H](OC)C23)[C@@H]14 (some centres not stated)
inactive: Potency [7] | Potency [1] | Potency [2] | Potency [3] | Potency [4] | outcome [5] | Potency [6] | max response (CRL-7250) 0.922% | max response (NIH3T3) 2.14% | Potency (C33A) | Potency (CAOV3) | Potency (CASKI) | Potency (Es-2) | Potency (HeLa) | Potency (Hek293T) | Potency (JEG-3) | Potency (OV90) | Potency (PA-1) | Potency (Tov-21-G) | Potency (Tov112D)

C=C1C(=O)CC2OC2(C)CC2OC(=O)C(=C)C2C(O)C1OC(=O)/C(C)=C\C (configuration not stated)
active: Potency (CRL-7250) 10.1 µM
inactive: Potency [1] | Potency [3] | Potency [4] | outcome [5] | Potency [6] | Potency (HeLa) | Potency (JEG-3) | Potency (OV90) | Potency (Tov112D)

CC[C@H](O)[C@@H](C)[C@H]1O[C@@H]1C[C@H](C)/C=C/C=C(\C)[C@H]1OC(=O)C[C@H](O)CC[C@@](C)(O)[C@@H](OC(C)=O)/C=C/[C@@H]1C
active: Potency [7] 0.0092 µM | Potency (CRL-7250) 0.0164 µM | Potency (NIH3T3) 0.0116 µM
inactive: Potency [1] | Potency [2] | Potency [3] | Potency [4] | Potency [6] | Potency (JEG-3)

COc1cc(O)c2c(c1)CCC[C@@H](O)[C@H](O)C(=O)/C=C\C[C@H](C)OC2=O
active: Potency [7] 14.3 µM | Potency (CRL-7250) 5.08 µM | Potency (Hek293T) 11.2 µM | Potency (Tov-21-G) 1.78 µM
inactive: Potency [1] | Potency [3] | Potency [4] | Potency [6] | Potency (HeLa) | Potency (PA-1)

CN1CCN(c2nc3ccccc3nc2Cl)CC1
inactive: Potency [7] | Potency [1] | Potency [2] | Potency [3] | Potency [4] | outcome [5] | Potency [6] | max response (CRL-7250) -8.1% | outcome (NIH3T3) | Potency (C33A) | Potency (CAOV3) | Potency (CASKI) | Potency (Es-2) | Potency (HeLa) | Potency (Hek293T) | Potency (JEG-3) | Potency (OV90) | Potency (PA-1) | Potency (Tov-21-G) | Potency (Tov112D)

CC1=CC2OC3CC(O)[C@](C)([C@@]2(C)C(O)C1=O)[C@]31CO1 (some centres not stated)
inactive: Potency [1] | Potency [2] | Potency [3] | Potency [4] | outcome [5] | Potency [6] | Potency (CAOV3) | Potency (JEG-3)
active: Potency [7] 5.17 µM | Potency (CRL-7250) 5.8 µM | Potency (NIH3T3) 4.11 µM | Potency (Es-2) 8.91 µM | Potency (Hek293T) 3.16 µM | Potency (PA-1) 3.16 µM

COC(=O)C12C(=O)C(C)(O)C(=O)C1(C)C(C)=CC1C34CCC(OC3=O)C(C)(C)C4CCC12C (configuration not stated)
inactive: Potency [7] | Potency [1] | Potency [2] | Potency [3] | Potency [4] | outcome [5] | Potency [6] | max response (CRL-7250) -8.47% | max response (NIH3T3) -10.7% | Potency (C33A) | Potency (CAOV3) | Potency (CASKI) | Potency (Es-2) | Potency (HeLa) | Potency (Hek293T) | Potency (JEG-3) | Potency (OV90) | Potency (PA-1) | Potency (Tov-21-G) | Potency (Tov112D)

C=C(C)[C@@]12O[C@@H]1[C@@]1(C)C(=CC2=O)CC[C@@H](OC(C)=O)[C@@H]1C
active: Potency [7] 5.17 µM | Potency (CRL-7250) 6.51 µM | Potency (NIH3T3) 3.66 µM | Potency (Tov-21-G) 10 µM
inactive: Potency [2] | Potency [3] | Potency [4] | outcome [5] | Potency [6] | Potency (CAOV3) | Potency (CASKI) | Potency (JEG-3)

C=C1C[C@]2(O)[C@@]3(C)CCC(=O)C(C)(C)C3=C(O)C(=O)[C@@]2(C)[C@@H]2C(=O)O[C@@](C)(C(=O)OC)C(=O)[C@@]12C
inactive: Potency [7] | Potency [2] | Potency [3] | Potency [4] | outcome [5] | Potency [6] | max response (CRL-7250) 2.22% | max response (NIH3T3) 1.84% | Potency (C33A) | Potency (CAOV3) | Potency (CASKI) | Potency (Es-2) | Potency (HeLa) | Potency (Hek293T) | Potency (JEG-3) | Potency (OV90) | Potency (PA-1) | Potency (Tov-21-G) | Potency (Tov112D)

CN=C(NS(=O)(=O)c1ccc(Cl)cc1)N1C[C@H](c2ccccc2)C(c2ccc(Cl)cc2)=N1
inactive: Potency [1] | Potency [2] | Potency [4] | outcome [5] | Potency [6] | outcome (CRL-7250) | max response (NIH3T3) 4.13% | Potency (C33A) | Potency (CAOV3) | Potency (CASKI) | Potency (Es-2) | Potency (HeLa) | Potency (Hek293T) | Potency (JEG-3) | Potency (OV90) | Potency (PA-1) | Potency (Tov-21-G) | Potency (Tov112D)

C[C@@H]1O[C@@H](OC2CCC3(C=O)C(CCC4C3CCC3(C)C(C5=CC(=O)OC5)C(O)CC43O)C2)[C@H](O)[C@H](O)[C@H]1O[C@@H]1O[C@H](CO)[C@@H](O)[C@H](O)[C@H]1O (some centres not stated)
inactive: Potency [1] | Potency [2] | Potency [3] | Potency [4] | Potency [6] | max response (NIH3T3) 4.35% | Potency (CASKI)
active: Potency [7] 6.11 µM | Potency (CRL-7250) 3.06 µM | Potency (C33A) 5.62 µM | Potency (Es-2) 6.31 µM | Potency (Hek293T) 10 µM | Potency (Tov-21-G) 3.98 µM | Potency (Tov112D) 3.16 µM
